PubChem BioAssay AID504648 (National Center for Advancing Translational Sciences (NCATS), 2011)
About 610 (0.16%) of roughly 390,000 compounds were called active. A call without a number means that no potency is given here. Inconclusive results (about 4%) are left out. Calls come from the whole dose curve; as a rule, active = well fitted inhibition curve with a large enough effect; inconclusive = small, poorly fitted or top-dose-only effect, or effect the other way, or another doubt; inactive = no such curve, though single readings can be large or run the other way. Many of the other results were omitted from the sample, so actives are more common in it than they were.

Assay: Nrf2 qHTS screen for inhibitors: counterscreen for cytotoxicity
Settings: A549 ARE-Fluc cells, CellTiter-Fluor viability, 18-24 h; series mostly up to 46 µM
Text: NIH Molecular Libraries Probe Production Network [MLPCN]
NIH Chemical Genomics Center [NCGC]
Assay Provider: Shyam Biswal, Johns Hopkins University
Nrf2 is a transcription factor that maintains cellular redox homoestasis and protects cells from xenobiotics. Nrf2 binds to the antioxidant response element (ARE) to induce gene expression of a broad spectrum of genes that encode for antioxidants. […] Finding a small molecule that act as an inhibitor of Nrf2 function would represent a novel therapeutic target that could lead to improvement in survival of patients undergoing chemo- and/or radio- therapy.
So here we implemented a counterscreen to weed out the cytotoxic compounds.
1. Shibata, T., et al., Genetic Alteration of Keap1 Confers Constitutive Nrf2 Activation and Resistance to Chemotherapy in Gallbladder Cancer. Gastroenterology, 2008.
2. Sjoblom, T., et al., The consensus coding sequences of human breast and colorectal cancers. Science, 2006. 314(5797): p. 268-74.
NCGC Assay Protocol Summary:
A concentration-response assay was performed with A549 ARE_Fluc cells which are suspended in 5% FBS OPTI-MEM. Five uL were dispensed into 1536-well white TC-treated plate using the Kalypsys dispenser to achieve a density of 5000 cells/well in all columns except column 1. The plate is incubated at 37deg C at 5% CO2 for 2 hours before 23 nL of compounds are added with the Kalypsys pin tool equipped with a 1,536-pin array containing 10-nL slotted pins (FP1S10, 0.457-mm diameter, 50.8 mm long; V&P Scientific). The control compounds Budesonide and Staurosporine are both added at a concentration of 2mM and Budesonide is also added as a 1:10 titration, starting at 200uM, to achieve dose-response. After an 18-24 hour incubation at 37deg C at 5% CO2, 5ul of medium is added to column 1. Afterwards 1ul of 5x of CellTiter-Fluor (Promega) is added to every well. The plate is then incubated at 37deg C at 5% CO2 for 30 minutes before they are read on the ViewLux (Perkin Elmer) for a fluorescent read Ex=405(10)/Em=525(10) for a 3 second exposure, 2x binning, and high gain. Then 3 uL of 3x BugLite is dispensed into all wells and the plate is incubated at ambient room temperature for 15 minutes. Afterwards another ViewLux read is performed using the clear filter to get a luminescent read with the settings of 40 second exposure, 2x binning, and high gain. Cytotoxicity is assessed through the first fluorescent read and then biochemical activity against Nrf2 is measured in the luminescent read.
Potency is the fitted concentration of half-maximal effect.

| SMILES | Potency |
| --- | --- |
| Cc1ccc(C(C)C)c(OCC(=O)N2CCN(CC(=O)N3CCOCC3)CC2)c1 | inactive |
| CC(Cc1ccccc1)NCCC(c1ccccc1)c1ccccc1 (stereo not given) | inactive |
| O=P1(Oc2ccccc2)CC(O)C(O)C(COCc2ccccc2)O1 (stereo not given) | inactive |
| CC1=CC(=Cc2sc3ccccc3[n+]2C)C=C(C)O1 | 2.59 µM (active) |
| CN1CCN(c2cc(N3CCNCC3)ccc2[N+](=O)[O-])CC1 | 16.4 µM (active) |
| Cc1ccc(-n2c(/C=C/c3cccc(C(F)(F)F)c3)nc3ccccc3c2=O)cc1 | inactive |
| CCN(CC)C(=O)c1ccc(NC(=O)c2sccc2-c2ccccc2)cc1 | inactive |
| CC(C)(C)[C@]1(O)C[C@@H]2OC(=O)C[C@@]23C(=O)O[C@@H]2OC(=O)[C@H](O)[C@]213 | inactive |
| CC(C)(C)c1ccc(CN2C(=O)CN=C(c3ccccc3)c3ccccc32)cc1 | 25.9 µM (active) |
| Cc1cccc(OP(=O)(Oc2cccc(C)c2)OC(c2ccccc2)C(F)(F)F)c1 (stereo not given) | inactive |
| CC(c1ccccc1)(c1ccccc1)c1ccncc1 | inactive |
| O=C(O)c1cc[c]([Sb](=[O])([OH])[OH])cc1[N+](=O)[O-] | inactive |
| c1ccc(CC2CCCCN2)cc1 (stereo not given) | inactive |
| Cc1ccc(NC(=O)N(Cc2ccc3c(c2)OCO3)C2CCN(Cc3ccccc3)CC2)cc1F | inactive |
| CC(C)c1ccc(-n2c(O)c(/C=N/N3CCOCC3)c(=O)[nH]c2=S)cc1 | inactive |
| O=C1CC(=O)N(Cc2ccccc2)C(=O)N1CCCCCCN1C(=O)CC(=O)N(Cc2ccccc2)C1=O | inactive |
| COC(=O)C1=C(c2cc3ccccc3o2)C[C@@H]2CC[C@H]1N2C(=O)NC1CCCCC1 | inactive |
| O=Cc1cn(Cc2ccc(F)cc2Cl)c2ccccc12 | inactive |
| CC(=O)OC1C2(CC3N4C(=O)C5(CO)SSC4(CC31O)C(=O)N5C)OC(C)C(C)(C)C2=O (stereo not given) | 7.31 µM (active) |
| CCC(C)(O)C(=O)OC1C(=O)OC2CC3C(C)=CC(=O)C(O)C3(C)C3C4(O)OCC23C1C(C)C4O (stereo not given) | 5.8 µM (active) |
| CO[C@H]1[C@@H](O)[C@@H](C)O[C@H](O[C@H]2[C@H](Oc3cccc4c(O)c5c(=O)oc6ccc(C)c7c(=O)oc(c34)c5c67)O[C@H](C)[C@H](O)[C@@H]2O)[C@@H]1O | inactive |
| COc1cc([C@@H]2c3cc4c(cc3[C@H](OC(C)=O)[C@H]3COC(=O)[C@H]23)OCO4)cc(OC)c1OC | inactive |
| S=P(c1ccccc1)(c1ccccc1)c1c(-c2ccccc2)[nH]c2ccccc12 | inactive |
| CCN(CC)c1ccc([N+](=O)[O-])c2cccnc12 | inactive |
| Cc1ccc(Cn2nnnc2CN2CCC(n3nnc4ccccc43)CC2)cc1 | inactive |
| CSc1nc2ccc(C)cc2c(=O)n1-c1cccnc1 | inactive |
| COc1cccc(-c2nc3ccc(N4CCN(C)CC4)cc3[nH]2)c1 | inactive |
| CN(c1ccccc1)c1ccc([N+](=O)[O-])c2nonc12 | 20.6 µM (active) |
| CCCCCCCCCCCCn1ccc(=N)cc1 | inactive |
| CCN1CCN(c2ccc([N+](=O)[O-])cc2C#N)CC1 | inactive |
